Structures are written as SMILES. Results filed as inconclusive are left out. Entries that show only a call come without a potency. Values without a mark were called inactive. Activity calls are given as the source filed them. Calls come from the whole dose curve; as a rule, active = well fitted inhibition curve with a large enough effect; inconclusive = small, poorly fitted or top-dose-only effect; inactive = no such curve, though single readings can be large or run the other way.

The test is described as follows: Primary qHTS for inhibitors of nuclear receptor binding SET domain protein 2 (NSD2) in an RCH-ACV wild type WT cells (2C) (AID 1645877). Note: nearly all actives have a fitted effect of over 70% in size. The note with it: RCH-ACV (leukaemia line) NSD2 WT (2C) viability, CellTiter-Glo, 72 h; series mostly up to 44.9 µM. In general terms: Quantitative high-throughput screening tests each substance at several concentrations.
As for `COC1CC(O[C@H]2CC[C@@]3(C)C(=CC[C@]4(O)C3[C@H](O)[C@@H](O)[C@]3(C)[C@@H]([C@H](C)O)CC[C@@]34O)C2)OC(C)C1OC1CC(OC)C(OC2CC(OC)C(OC3OC(C)C(OC4OC(CO)C(O)C(O)C4O)C(OC)C3O)C(C)O2)C(C)O1` (stereo partly specified), the activity change, negative = cell killing was -2.18% [at 9.23 µM].
Turning to `CC(=O)O[C@@]1(C)[C@@H]2CC(=C(C)C)C(=O)C[C@@]2(C)CC[C@H]1OC(=O)C1(C)OC1C` (stereo partly specified), the Potency result is “inactive”.
Regarding `CC1(C)CC[C@]2(C(=O)O[C@@H]3O[C@H](CO)[C@@H](O)[C@H](O)[C@H]3O)CC[C@]3(C)C(=CCC4[C@@]5(C)CC[C@H](O[C@@H]6O[C@H](C(=O)O)[C@@H](O)[C@H](O)[C@H]6OC6OC(CO)C(O)C(O)C6O)C(C)(C)C5CC[C@]43C)[C@@H]2C1` (stereo partly specified), the activity change, negative = cell killing is -5.08% [at 9.23 µM].
In the case of `O=C(O)C1(c2ccc(-c3ccc(Cl)c(Cl)c3)c(F)c2)CC1`, the Potency entry was “inactive”.
`CC1C2=CC(=O)OC2(O)CC2C1C(O)CC1C(C)(CO)CCCC21C` (stereo unspecified): the Potency result is “inactive”.
Turning to `CC1CCC2(C(=O)O)CCC3(C)C(=CCC4C5(C)CCC(O)C(C)(C(=O)O)C5CCC43C)C2C1(C)O` (stereo unspecified), the Potency entry is “inactive”.
Still for that read-out and setting: as for `O=C(/C=C/c1ccc(O)c(O)c1)OC[C@H]1O[C@@H](OC2CCCCC2O)[C@H](O)[C@@H](O)[C@@H]1O` (stereo partly specified), the entry is “inactive”.
For `C=CC1(C)C=C2CC[C@H]3[C@@](C)(C(=O)O)CCC[C@]3(C)C2CC1` (stereo partly specified), the Potency result was “inactive”.
Turning to `COc1ccc(/C=C/C(=O)O[C@@H]2[C@@H](OC(C)=O)[C@@H](OC(C)=O)[C@H](O[C@H]3[C@@H]4C=CO[C@@H](O[C@@H]5O[C@H](CO)[C@@H](O)[C@H](O)[C@H]5O)[C@@H]4[C@@]4(CO)O[C@@H]34)O[C@H]2C)cc1`, the Potency entry is “inactive”.
In the case of `CC(C)=CCC/C(C)=C/CO[C@@H]1O[C@H](CO[C@@H]2OC[C@](O)(CO)[C@H]2O)[C@@H](O)[C@H](O)[C@H]1O`, the Potency result is “inactive”.
For the compound `CC1OC(OC2C(OC3C(O[C@H]4CC[C@@]5(C)C(CC[C@]6(C)C5CC=C5C7CC(C)(C)CC(O)[C@]7(C)CC[C@]56C)C4(C)C)OC(C(=O)O)C(O)C3O)OCC(O)C2O)C(O)C(O)C1O` (stereo partly specified), the activity change, negative = cell killing was 4.8% [at 9.23 µM].
Regarding `CC(=C\C(C)O)/C=C(\C)C(=O)CC1CC(CC(N)=O)CC(=O)O1` (stereo unspecified), the Potency result was “inactive”.
With `CC(=O)c1ccc(O[C@@H]2O[C@H](CO[C@@H]3OC[C@@H](O)[C@H](O)[C@H]3O)[C@@H](O)[C@H](O)[C@H]2O)cc1`, the Potency entry is “inactive”.
Regarding `CCC1=C(C)C(=O)C(C)CC12C(=O)CCC2C(=O)O` (stereo unspecified), the Potency result was “inactive”.
For the compound `CC1OC(O[C@@H]2[C@@H](O)[C@H](OC(=O)[C@]34CCC(C)(C)C[C@H]3C3=CCC5[C@@]6(C)CC[C@H](O[C@@H]7O[C@H](C(=O)O)[C@@H](O)[C@H](O[C@@H]8OC[C@@H](O)[C@H](O)[C@H]8O)[C@H]7O[C@@H]7O[C@H](CO)[C@H](O)[C@H](O)[C@H]7O)[C@@](C)(C=O)C6CC[C@@]5(C)[C@]3(C)C[C@H]4O)O[C@H](C)[C@@H]2OC2OC(C)C(OC3OCC(O)C(O)C3O)C(O)C2O)C(O)C(O)C1O` (stereo partly specified), the activity change, negative = cell killing was -13.7% [at 9.23 µM].
With `CCOC(=O)C(CCc1ccccc1)NC(C)C(=O)N1Cc2ccccc2CC1C(=O)O` (stereo unspecified), the Potency entry was “inactive”.
As to `CC(=O)O[C@@H]1[C@H](O[C@@H]2O[C@H](CO)[C@@H](O)[C@H](O)[C@H]2O)[C@@H](O[C@@H]2O[C@@H](C)[C@H](O)[C@@H](O[C@@H]3O[C@H](CO)[C@@H](O)[C@H](O)[C@H]3O)[C@H]2O)[C@H](OC(=O)[C@]23CCC(C)(C)C[C@H]2C2=CCC4[C@@]5(C)C[C@H](O)[C@H](O[C@@H]6O[C@H](C(=O)O)[C@@H](O)[C@H](O)[C@H]6O)[C@@](C)(C(=O)O)C5CC[C@@]4(C)[C@]2(C)CC3)O[C@@H]1C` (stereo partly specified), the activity change, negative = cell killing was -3.72% [at 9.23 µM].
With `NC(=O)NCCCC(NC(=O)Cc1ccccc1)C(=O)O` (stereo unspecified), the Potency result is “inactive”.
On to `C=C(C(=O)O)C1CC(OC(=O)CC(C)CC)C2(C)CCCC(=C)C2C1` (stereo unspecified), for which the Potency result was “inactive”.
For the compound `COc1ccc(C(=O)OC2C3C=COC(OC4OC(CO)C(O)C(O)C4O)C3C3(CO)OC23)cc1OC` (stereo unspecified), the Potency result is “inactive”.
Regarding `CC(=O)O[C@@H](C[C@@H]1C=C(C)C(=O)O1)[C@H](C)[C@H]1CCC2[C@@]3(C)CC[C@H](O[C@@H]4O[C@H](CO)[C@@H](O)[C@H](O)[C@H]4O[C@@H]4O[C@@H](C)[C@H](O)[C@@H](O)[C@H]4O)C(C)(C)C3CC[C@@]2(C)[C@@]12COC(=O)C2` (stereo partly specified), the activity change, negative = cell killing was -8.37% [at 9.23 µM].

Source of the values: PubChem BioAssay (NCATS).
